# Data as given in the supplement of paper PMC8728848.
# Many of the other results were omitted from the sample, so the strongest signals are more common in it than they were.
# How the values were obtained:
# Assay in all cases: glycan array binding signal (z-score within array); higher = stronger binding
# Conditions in all cases: glycan notation: IUPAC condensed, linker removed
# [1] = biological target: GlcNAc(b1-3)Gal(b1-4)GlcNAc(b1-3)Gal(b1-4)GlcNAc
# In short: (§1)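 The Consortium for Functional Glycomics database supplied 3228 glycan arrays, of which those lacking an available protein sequence were dropped. The binding signal, a within-array Z-score, was averaged across arrays of the same protein sequence and across linkers. Negative scores can be read as non-binding.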
# [2] = biological target: GlcNAc(b1-3)Gal(b1-4)GlcNAc(b1-3)Gal(b1-4)GlcNAc(b1-2)Man(a1-3)[GlcNAc(b1-3)Gal(b1-4)GlcNAc(b1-3)Gal(b1-4)GlcNAc(b1-2)Man(a1-6)]Man(b1-4)GlcNAc(b1-4)GlcNAc
# In short: as §1
# [3] = biological target: GlcNAc(b1-3)Gal(b1-4)GlcNAc(b1-3)Gal(b1-4)GlcNAc(b1-3)Gal(b1-4)GlcNAc(b1-2)Man(a1-3)[GlcNAc(b1-3)Gal(b1-4)GlcNAc(b1-3)Gal(b1-4)GlcNAc(b1-3)Gal(b1-4)GlcNAc(b1-2)Man(a1-6)]Man(b1-4)GlcNAc(b1-4)[Fuc(a1-6)]GlcNAc
# In short: as §1
# [4] = biological target: GlcNAc(b1-3)Gal(b1-4)GlcNAc(b1-3)Gal(b1-4)GlcNAc(b1-3)Gal(b1-4)GlcNAc(b1-3)Gal(b1-4)GlcNAc(b1-2)Man(a1-3)[GlcNAc(b1-3)Gal(b1-4)GlcNAc(b1-3)Gal(b1-4)GlcNAc(b1-3)Gal(b1-4)GlcNAc(b1-3)Gal(b1-4)GlcNAc(b1-2)Man(a1-6)]Man(b1-4)GlcNAc(b1-4)GlcNAc
# In short: as §1
# [5] = biological target: GlcNAc(b1-3)Gal(b1-4)GlcNAc(b1-3)Gal(b1-4)GlcNAc(b1-3)Gal(b1-4)GlcNAc(b1-3)Gal(b1-4)GlcNAc(b1-2)[GlcNAc(b1-3)Gal(b1-4)GlcNAc(b1-3)Gal(b1-4)GlcNAc(b1-3)Gal(b1-4)GlcNAc(b1-3)Gal(b1-4)GlcNAc(b1-6)]Man(a1-6)[GlcNAc(b1-3)Gal(b1-4)GlcNAc(b1-3)Gal(b1-4)GlcNAc(b1-3)Gal(b1-4)GlcNAc(b1-3)Gal(b1-4)GlcNAc(b1-2)Man(a1-3)]Man(b1-4)GlcNAc(b1-4)[Fuc(a1-6)]GlcNAc
# In short: as §1
# [6] = biological target: GlcNAc(b1-3)Gal(b1-4)GlcNAc(b1-6)[Gal(b1-3)]GalNAc
# In short: as §1
# [7] = biological target: GlcNAc(b1-3)Man
# In short: as §1
# [8] = biological target: Kdn(a2-6)Gal(b1-4)GlcNAc
# In short: as §1
# [9] = biological target: Man(a1-3)[Man(a1-6)]Man(a1-6)[Man(a1-3)]Man(b1-4)GlcNAc(b1-4)GlcNAc
# In short: as §1
# [10] = biological target: Man(b1-4)GlcNAc
# In short: as §1
# [11] = biological target: Neu5Ac(a2-3)Gal
# In short: as §1
# [12] = biological target: Neu5Ac(a2-3)Gal(b1-3)GlcNAc(b1-2)Man(a1-3)[GlcNAc(b1-4)][Neu5Ac(a2-3)Gal(b1-3)GlcNAc(b1-2)Man(a1-6)]Man(b1-4)GlcNAc(b1-4)GlcNAc
# In short: as §1
# [13] = biological target: Neu5Ac(a2-3)Gal(b1-3)GlcNAc(b1-2)[Neu5Ac(a2-3)Gal(b1-3)GlcNAc(b1-4)]Man(a1-6)[Neu5Ac(a2-3)Gal(b1-3)GlcNAc(b1-2)Man(a1-3)]Man(b1-4)GlcNAc(b1-4)GlcNAc
# In short: as §1
# [14] = biological target: Neu5Ac(a2-3)Gal(b1-3)GlcNAc(b1-3)Gal(b1-4)GlcNAc
# In short: as §1
# [15] = biological target: Neu5Ac(a2-3)Gal(b1-3)GlcNAc6S
# In short: as §1
# [16] = biological target: Neu5Ac(a2-3)Gal(b1-3)[Fuc(a1-4)]GlcNAc
# In short: as §1
# [17] = biological target: Neu5Ac(a2-3)Gal(b1-3)[Neu5Ac(a2-6)]GlcNAc(b1-3)[Fuc(a1-3)[Gal(b1-4)]GlcNAc(b1-6)]Gal(b1-4)Glc
# In short: as §1
# [18] = biological target: Neu5Ac(a2-3)Gal(b1-4)GlcNAc(b1-2)Man(a1-3)[Neu5Ac(a2-3)Gal(b1-4)GlcNAc(b1-2)Man(a1-6)]Man(b1-4)GlcNAc(b1-4)[Fuc(a1-6)]GlcNAc
# In short: as §1
# [19] = biological target: Neu5Ac(a2-3)Gal(b1-4)GlcNAc(b1-3)Gal(b1-4)GlcNAc(b1-3)[Neu5Ac(a2-3)Gal(b1-4)GlcNAc(b1-3)Gal(b1-4)GlcNAc(b1-6)]GalNAc
# In short: as §1
# [20] = biological target: Neu5Ac(a2-3)Gal(b1-4)GlcNAc(b1-6)[Neu5Ac(a2-3)Gal(b1-3)]GalNAc
# In short: as §1
# [21] = biological target: Neu5Ac(a2-3)Gal(b1-4)GlcNAc6S
# In short: as §1
# [22] = biological target: Neu5Ac(a2-3)Gal(b1-4)[Fuc(a1-3)]GlcNAc(b1-3)Gal(b1-4)GlcNAc
# In short: as §1
# [23] = biological target: Neu5Ac(a2-3)GalNAc
# In short: as §1
# [24] = biological target: Neu5Ac(a2-3)[GalNAc(b1-4)]Gal(b1-4)Glc
# In short: as §1
# [25] = biological target: Neu5Ac(a2-6)Gal(b1-4)GlcNAc(b1-2)Man
# In short: as §1
# [26] = biological target: Neu5Ac(a2-6)Gal(b1-4)GlcNAc(b1-2)[Neu5Ac(a2-6)Gal(b1-4)GlcNAc(b1-6)]Man(a1-6)[Neu5Ac(a2-6)Gal(b1-4)GlcNAc(b1-2)Man(a1-3)][GlcNAc(b1-4)]Man(b1-4)GlcNAc(b1-4)GlcNAc
# In short: as §1
# [27] = biological target: Neu5Ac(a2-6)Gal(b1-4)GlcNAc(b1-3)Gal(b1-4)GlcNAc(b1-6)[Gal(b1-3)]GalNAc
# In short: as §1
# [28] = biological target: Neu5Ac(a2-6)Gal(b1-4)GlcNAc(b1-3)GalNAc
# In short: as §1
# [29] = biological target: Neu5Ac(a2-6)Gal(b1-4)GlcNAc(b1-3)[Neu5Ac(a2-6)Gal(b1-4)GlcNAc(b1-6)]GalNAc
# In short: as §1
# [30] = biological target: Neu5Ac(a2-6)Gal(b1-4)GlcNAc(b1-6)[Gal(b1-3)]GalNAc
# In short: as §1
# [31] = biological target: Neu5Ac(a2-6)Gal(b1-4)GlcNAc6S
# In short: as §1
# [32] = biological target: Neu5Ac(a2-6)GalNAc(b1-4)GlcNAc
# In short: as §1
# [33] = biological target: Neu5Ac(a2-6)GlcNAc(b1-4)GlcNAc
# In short: as §1
# [34] = biological target: Neu5Ac(a2-8)Neu5Ac(a2-3)Gal(b1-3)GalNAc(b1-4)[Neu5Ac(a2-8)Neu5Ac(a2-3)]Gal(b1-4)Glc
# In short: as §1
# [35] = biological target: Neu5Ac(a2-8)Neu5Ac(a2-3)Gal(b1-4)GlcNAc
# In short: as §1
# [36] = biological target: Neu5Ac(a2-8)Neu5Ac(a2-8)Neu5Ac(a2-3)[GalNAc(b1-4)]Gal(b1-4)Glc
# In short: as §1
binder,measurement,setting,value
ArathEULS3 TAP (Arabidopsis thaliana) (protein) IDENLYFQGGSMDEKTTGWRGGHVVEGLAGELEQLRARLEHHPQGQREPGGGGSLEITSLYKKAGFMEHHHQHHRHHQRDDGEDDRQSFGVPPPHVDAPPQPHGLYQSQPHFDPYAPTPQAPAPYRSETQFEPHAPPPYRSEPYFETPAPPPSFGHVSHVGHQSPNESYPPEHHRYGGYQQPSNSLLESHGDHSGVTHVAHHSSNQPQSSSGVYHKPDENRLPDNLAGLAGRATVKVYSKAEPNYNLTIRDGKVILAPADPSDEAQHWYKDEKYSTKVKDADGHPCFALVNKATGEAMKHSVGATHPVHLIRYVPDKLDESVLWTESKDFGDGYRTIRMVNNTRLNVDAYHGDSKSGGVRDGTTIVLWDWNKGDNQLWKIFPF,glycan array binding signal (z-score),[1],0.442
same,glycan array binding signal (z-score),[2],2.26
same,glycan array binding signal (z-score),[3],2.42
same,glycan array binding signal (z-score),[4],0.229
same,glycan array binding signal (z-score),[5],3.16
same,glycan array binding signal (z-score),[6],-0.045
same,glycan array binding signal (z-score),[7],0.29
same,glycan array binding signal (z-score),[8],0.575
same,glycan array binding signal (z-score),[9],3.03
same,glycan array binding signal (z-score),[10],-0.658
same,glycan array binding signal (z-score),[11],-1.33
same,glycan array binding signal (z-score),[12],-1.32
same,glycan array binding signal (z-score),[13],1.77
same,glycan array binding signal (z-score),[14],-0.43
same,glycan array binding signal (z-score),[15],0.337
same,glycan array binding signal (z-score),[16],0.016
same,glycan array binding signal (z-score),[17],2.31
same,glycan array binding signal (z-score),[18],-0.12
same,glycan array binding signal (z-score),[19],0.575
same,glycan array binding signal (z-score),[20],-1.05
same,glycan array binding signal (z-score),[21],-0.296
same,glycan array binding signal (z-score),[22],2.91
same,glycan array binding signal (z-score),[23],0.618
same,glycan array binding signal (z-score),[24],0.447
same,glycan array binding signal (z-score),[25],0.021
same,glycan array binding signal (z-score),[26],-0.647
same,glycan array binding signal (z-score),[27],-0.634
same,glycan array binding signal (z-score),[28],0.12
same,glycan array binding signal (z-score),[29],0.364
same,glycan array binding signal (z-score),[30],0.429
same,glycan array binding signal (z-score),[31],-0.553
same,glycan array binding signal (z-score),[32],0.004
same,glycan array binding signal (z-score),[33],1.18
same,glycan array binding signal (z-score),[34],2.9
same,glycan array binding signal (z-score),[35],-0.433
same,glycan array binding signal (z-score),[36],-0.112
